Screening data (PubChem BioAssay)
PINK1 modulator – changes PINK1 expression | PINK1 immunofluorescence, high-content cytometry, 24 h | Potency, µM (doses to about 76.6 µM), inactives show at the top dose activation (PINK1 increase), most hits filed as activators | actives 0.2% (n = 410,000) | AID 624263; active means well fitted activation curve with a large enough effect; inconclusive means small, poorly fitted or top-dose-only effect; cell line not stated here; further: % of control where 0% means no effect; nearly all actives have a fitted effect of over 65% in size
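Measures PINK1 amount and localization on or inside mitochondria by immunofluorescence. Stable cells get compounds at 5 concentrations for 24 hours before fixation and staining; CCCP controls included.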
KB-V1 cytotox – kills drug-selected multidrug resistant KB-V1 cells. KB-V1 MDR cells viability, CellTiter-Glo, 72 h. Potency, µM (titrated, usually from 46.1 µM), actives largely listed as cytotoxic. actives 3.4% (n = 400,000). AID 1347076; further: on the % scale 0 is the no-effect control and ±100 the full control effect; nearly all actives have a fitted effect of over 60% in size
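KB-V1 cells (P-gp-expressing MDR subline of KB-3-1) in phenol-red-free DMEM with 10% FBS were exposed to library compounds over a concentration series for 72 h at 37 degrees C. Viability read by CellTiter-Glo luminescence; concentration-effect curves fitted after normalization.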
SW480 rerep – DNA re-replication induction in SW480 cells; SW480 DNA re-replication, Hoechst DNA content imaging, 48 h; Potency, µM (doses to about 46.1 µM), inactives show top-dose re-replication activation, most hits filed as activators; actives 1.8% (n = 340,000); further: % of control where 0% means no effect; nearly all actives have a fitted effect of over 55% in size
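Quantitative HTS format with DMSO vehicle controls; 48 hr drug incubation at 37 C, then 40 min Hoechst staining and scanning imager measurement at 405 nm excitation.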
KB-3-1 tox – KB-3-1 parental cell cytotoxicity. KB-3-1 viability, CellTiter-Glo ATP luminescence, 72 h. Potency, µM (series often up to 46.1 µM), usual class: cytotoxic. actives 1.4% (n = 400,000); further: on the % scale 0 is the no-effect control and ±100 the full control effect; nearly all actives have a fitted effect of over 60% in size
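Parental KB-3-1 adenocarcinoma cells in phenol-red-free DMEM with 10% FBS were pin-treated with compounds at several concentrations, incubated 72 h at 37 °C, and viability read by CellTiter-Glo luminescence; concentration-effect curves were fitted after normalization.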
12-LOX inh – blocks human arachidonate 12S-lipoxygenase; P18054; AID 1671190; actives 1.1% (n = 580,000); Potency, µM (top dose mostly 108 µM), for the others: at the top dose activity change, negative = inhibition, actives largely listed as inhibitors; purified 12hLO, xylenol orange hydroperoxide absorbance; further: on the % scale 0 is the no-effect control and ±100 the full control effect
Target sequence (P18054 whole entry, looked up): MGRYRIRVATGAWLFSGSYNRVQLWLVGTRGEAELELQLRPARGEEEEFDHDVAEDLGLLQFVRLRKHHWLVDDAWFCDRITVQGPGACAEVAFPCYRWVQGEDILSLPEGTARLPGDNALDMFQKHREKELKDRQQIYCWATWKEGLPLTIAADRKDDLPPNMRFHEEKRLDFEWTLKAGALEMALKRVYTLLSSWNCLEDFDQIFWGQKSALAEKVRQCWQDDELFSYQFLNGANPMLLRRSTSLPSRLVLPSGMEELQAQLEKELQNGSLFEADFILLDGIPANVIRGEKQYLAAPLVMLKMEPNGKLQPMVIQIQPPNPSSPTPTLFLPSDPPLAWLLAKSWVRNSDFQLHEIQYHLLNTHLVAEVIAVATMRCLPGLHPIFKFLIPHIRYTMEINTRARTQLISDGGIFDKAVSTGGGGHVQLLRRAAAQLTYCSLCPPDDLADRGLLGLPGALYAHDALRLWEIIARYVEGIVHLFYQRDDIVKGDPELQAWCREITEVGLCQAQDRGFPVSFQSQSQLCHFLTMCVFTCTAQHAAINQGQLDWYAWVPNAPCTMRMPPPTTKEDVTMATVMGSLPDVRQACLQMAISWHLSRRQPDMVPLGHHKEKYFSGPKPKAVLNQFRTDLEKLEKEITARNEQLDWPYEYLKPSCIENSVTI
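Purified human 12hLO at 150 nM in 25 mM Hepes, 0.01% Triton X-100, pH 7.0, preincubated 15 min at room temperature with compound. Reaction started with 40 uM arachidonic acid, 30 min at room temperature. Hydroperoxide measured by Fe-xylenol orange, 573/405 nm absorbance ratio.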
MCF10A rerep – inducers of DNA re-replication in MCF 10A breast cells; Potency, µM (titrated, usually from 46.1 µM), for the others: top-dose activity, positive = re-replication, usual class: activators; actives 2.9% (n = 350,000); MCF 10A DNA re-replication, Hoechst nuclear intensity, 48 h; further: % of control where 0% means no effect; nearly all actives have a fitted effect of over 50% in size
* hit, by the source's call; i = inactive; ? = inconclusive; / = not tested or not shown; [ ] = another dose, or the depositor's remark. This is a sample that favours compounds with a hit; in the whole collection about 5.8% have one here. Unless noted, the call rests on the fitted dose curve; in most records, active means well fitted curve in the direction sought with a large enough effect; inconclusive means small, poorly fitted or top-dose-only effect, or another doubt; inactive means no such curve, though single readings can be large; an effect the other way counts as inactive or inconclusive. Potency means the concentration at half of the fitted maximal effect.

SMILES	PINK1 modulator	KB-V1 cytotox	SW480 rerep	KB-3-1 tox	12-LOX inh	MCF10A rerep
Clc1cccc(-n2nnnc2NCc2ccccc2Oc2ccccn2)c1Cl	/	/	/	/	12.2µM*	/
CCC(Sc1nc2c(c(=O)[nH]1)CCC2)C(=O)Nc1cccc(OC)c1 (centres undefined)	1.5%[38.3 µM]	16.4µM*	-0.1%	i	8.4%	22.8%
CCOC(=O)c1c(C=O)c(C)n(Cc2ccc(Cl)cc2)c1C	1.8%	3.66µM*	1.0%	i	?	11.6µM*
CCN=C(NS(=O)(=O)c1ccc(Br)cc1)c1ccc(Cl)cc1	4.1%	?	-73.3%	i	0.6%	1.84µM*
O=C1CCC(/C=C/c2ccccc2)=NN1	-0.3%	5.17µM*	-30.9%	?	?	0.3%
COc1ccc(NC(=S)NNc2ccc([N+](=O)[O-])cc2S(=O)(=O)Nc2ccc(C)cc2C)cc1	?	?	4.4%	?	22.4µM*	?
CCc1ccccc1NC(=O)CSc1nnc2[nH]c(=O)c(Cc3ccc(C)cc3)nn12	/	/	/	/	-0.3%	/
CCc1cccc2c(C(=O)C(=O)Nc3ccc4c(c3)OCCO4)c[nH]c12	/	/	/	/	26.9%	/
Cc1cc(/C=N\NC(=O)CC(=O)NC2CCCCC2)c(C)n1-c1ccc(Cl)cc1	-3.7%[38.3 µM]	20.6µM*	10.0%	i	-22.3%	19.9%
CCOc1ccc(NC(=O)c2ccc3c(c2)S(=O)(=O)N=C(C)N3CC(C)C)cc1	/	/	/	/	1.4%	/
Cc1ccc(C(=O)C2=C(O)C(=O)N(Cc3cccnc3)C2c2cccc(Oc3ccccc3)c2)o1 (centres undefined)	-0.1%	i	1.4%	i	334.7%	7.8%
CCC(C)(C)c1ccc(OCCCC[n+]2cccc(C)c2)c(C(C)(C)CC)c1	5.8%	i	?	3.26µM*	?	?
Cc1cc(N2CCN(Cc3cn(C)nc3-c3ccccc3F)CC2)cc(C)n1	2.4%	i	7.31µM*	6.51µM*	1.7%	16.4µM*
Cc1ccc(CNC2CC2)cc1	/	/	/	/	-5.6%	/
Cc1nc(-c2cccnc2)sc1C(=O)Nc1cccc(C(F)(F)F)c1	-2.9%	16.4µM*	-3.3%	i	-2.9%	7.9%
CCc1cccc2c(C(=O)CN3C(=O)NC4(CCCCC4)C3=O)c[nH]c12	9.7%	?	-1.3%	?	-8.2%	13µM*
COCCn1cnnc1SC(C)c1ccccc1Cl (centres undefined)	/	/	/	/	-0.7%	/
COc1ccccc1CCn1cnc(-c2cccc(Br)c2)c1C(C)C	/	/	/	/	-21.1%	/
C(=N\Nc1nc2ccccc2[nH]1)/c1ccccc1	5.4%	?	-1.5%	i	8.7%	2.9%
COc1ccc(/C=N/n2c(C3CCCCC3)n[nH]c2=S)c(OC)c1	2.0%	i	-11.9%	i	39.8µM*	25.7%
C/C(=N/N=C(c1ccccc1)c1ccccc1)c1cccnc1	/	/	/	/	4.1%	/
Cc1ccc(CNC(=O)c2c(C)[nH]c3ccccc23)cc1	/	/	/	/	4.7%	/
Cc1cccc(C)c1OCC(O)CNS(=O)(=O)c1ccccc1C(=O)N1CCCCC1 (centres undefined)	?	4.61µM*	0.4%	i	-20.6%	10.1%
COc1ccc(NC(=O)c2cnc(SC)nc2C(F)(F)F)cc1OC	/	/	/	/	-16.6%	/
COc1ccccc1Nc1nc(-c2cc(C)ccc2C)cs1	/	/	/	/	10µM*	/
SMILES	PINK1 modulator	KB-V1 cytotox	SW480 rerep	KB-3-1 tox	12-LOX inh	MCF10A rerep
Nc1scc2c(C(=O)N/N=C/c3ccc(Cl)cc3)nn(-c3ccccc3)c(=O)c12	1.2%	i	0.2%	i	6.31µM*	0.4%
O=C(CCl)Nc1cccc(S(=O)(=O)N2CCCCCC2)c1	-1.0%	23.1µM*	13µM*	16.4µM*	-29.6%	?
CC(=O)c1ccccc1NC(=O)CSc1nc2ccccc2c(=O)n1CCCN1CCOCC1	0.5%	i	3.0%	i	-2.4%	-0.2%
Cc1c(Br)c(=O)oc2c(Br)c(O)c(O)cc12	-0.2%	i	6.3%	i	22.4µM*	9.7%
CC1=CN2C(=N)/C(=C/c3cn(CCCOc4ccccc4C)c4ccccc34)C(=O)N=C2S1	3.5%	i	14.6µM*	i	5.9%	21.6%
Oc1ccc(-c2csc(Nc3ccccn3)n2)cc1O	27.3%	i	-1.0%	i	20µM*	-1.1%
Cc1ccc(OCC(=O)N/N=C\c2c(C)n(C)c3ccccc23)c([N+](=O)[O-])c1	2.0%	?	14.6µM*	?	/	?
COc1cc(C2NC(=S)NC3=C2CCc2ccccc23)cc(OC)c1OC (centres undefined)	2.7%	i	-0.6%	i	?	0.3%
CC1=CC(=O)[C@H]2C[C@@H]1C2(C)C	/	/	/	/	-5.3%[176 µM]	/
COC(=O)c1ccc(C2N=C(c3cccs3)CC(c3ccccc3O)N2)cc1 (centres undefined)	2.3%	i	?	i	274.8%	18.4µM*
O=C(Nc1ccc2c(c1)OCO2)C1CCN(C(=O)c2n[nH]c(=O)c3ccccc23)CC1	/	/	/	/	-4.9%	/
O=C(NC1CCCCC1)N[C@H]1CO[C@H]2[C@@H]1OC[C@@H]2n1nnnc1-c1ccc2c(c1)OCO2	/	/	/	/	44.7µM*	/
COCCN1C=C(C(=O)OC)C(c2ccccc2C(F)(F)F)C(C(=O)OC)=C1	1.9%	i	18.4µM*	i	11.7%	16.4µM*
CCOC(=O)c1c(C)c(C(=O)N2CCCCCC2)c(C)n1C	-0.7%[38.3 µM]	i	-3.0%	i	26.1%	-11.2%
C#CCOC(=O)Nc1cccn(Cc2c(Cl)cccc2Cl)c1=O	-0.7%	?	?	10.3µM*	-12.5%	?
O=C(CCc1c(-c2ccc(F)cc2)[nH]c2ccc(F)cc12)N1CCC1	/	/	/	/	-21.6%	/
CN(C)N1C(=O)CC(c2c(F)cccc2Cl)C2=C1CC(C)(C)CC2=O (centres undefined)	/	/	/	/	31.3%	/
CS(=O)(=O)N1CCCN(C(=O)c2cnn(Cc3ccccc3Cl)c2)CC1	/	/	/	/	1.3%	/
Cc1cc(SCC(=O)NC(=O)NC(C)(C)C)nc2ccccc12	/	/	/	/	-18.9%	/
COc1ccc2cnn(CC(=O)NCc3ccccc3Cl)c(=O)c2c1OC	/	/	/	/	-7.5%	/
Cc1ccc(Nc2ncc(C(=O)NCCCN3CCN(C)CC3)c3ccccc23)cc1Cl	0.9%	?	?	i	-16.9%	23.1µM*
